# Source: PubChem BioAssay AID485364 (National Center for Advancing Translational Sciences (NCATS), 2010)
# Screen size: about 360,000 compounds; about 11,000 (3.1%) were called active. Not shown: some 4% with an inconclusive outcome. The full list was thinned out, with actives kept by preference. A number with no mark means an inactive call. Calls come from the whole dose curve; as a rule, active = well fitted inhibition curve with a large enough effect; inconclusive = small, poorly fitted or top-dose-only effect; inactive = no such curve, though single readings can be large or run the other way.
# Biological target: Schistosoma mansoni thioredoxin glutathione reductase (TGR) (UniProt Q962Y6)
# Assay: qHTS Assay for the Inhibitors of Schistosoma Mansoni Peroxiredoxins; note: nearly all actives have a fitted effect of over 60% in size
# Settings: purified TGR, DTNB reduction, TNB absorbance 405 nm; series mostly up to 114 µM; activity change, negative = inhibition: at the top concentration
# Summary of the method: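 Kinetic colorimetric format: TGR-catalysed, NADPH-driven DTNB reduction monitored via TNB absorbance. Enzyme dispensed at 20 nM; compound exposure 15 min at room temperature before reaction start.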
# % is set by controls: 0 for no effect and ±100 for the full control effect; potency is the fitted concentration of half-maximal effect.
SMILES,"activity change, negative = inhibition [%]",Potency
C=CCn1c(SCc2ccc(C(=O)NCCO)cc2)nc2ccccc2c1=O,-27.7,
COc1cc(C(=O)Nc2ccc(OCc3cc(=O)n4ccc(C)cc4n3)cc2)cc(OC)c1OC,0.391,
O=S(=O)(O)Oc1c[nH]c2ccccc12,,20 µM (active)
O=C(CCn1nnc2ccccc21)OCC(=O)c1ccc([N+](=O)[O-])cc1,-0.472,
CCc1cc2c(-c3ccccc3)cc(=O)oc2c2c1OCN(Cc1ccc(C)cc1)C2,-3.03,
CCOc1ccccc1NC(=O)CN1CCCN(Cc2cccc(Cl)c2)S1(=O)=O,5.08,
COC(=O)CN1C(=S)N(c2ccccc2)C(=O)C1CC(=O)Nc1ccc(Cl)cc1 (configuration not stated),-0.808,
Cc1ccccc1NC(=O)Cn1c(=O)n(CCCCC(=O)NCc2ccccc2Cl)c(=O)c2ccccc21,,inactive
COc1ccc(-c2nc3ccc(C(=O)NCc4ccc(C)cc4)cc3nc2-c2ccc(OC)cc2)cc1,7.37,
CCOc1ccccc1NC(=O)Cn1c2ncccc2c(=O)n1-c1ccc(C)c(C)c1,11.2,
COCCn1c(SCC(=O)c2cc(C)ccc2C)nc2cc(C(=O)NC3CCCC3)ccc2c1=O,-1.98,
Cc1ccc(-c2nnc(Nc3cccc(Br)c3)c3ccccc23)cc1S(=O)(=O)NCC1CCCO1 (configuration not stated),-1.37,
COc1ccccc1C(=O)N/C(=C/c1ccco1)C(=O)Nc1ccc(C(=O)O)cc1,,50.1 µM (active)
O=C(OCC#CCSc1nnc(-c2ccncc2)o1)c1sc2ccccc2c1Cl,-26.9,
CCOc1ccc(CNC(=O)C2CCC(=O)N2C2CCCC2)cc1OC (configuration not stated),6.99,
O=S(=O)(NCCCN1CCOCC1)c1ccc(F)c(Cl)c1,-19.4,
CCOC(=O)c1sc(NC(=O)CCN2CCOCC2)c(C(=O)OCC)c1C,-3.18,
CC1CN(C(=O)N2CCC(C(=O)NCc3ccco3)CC2)c2cc(Cl)ccc2O1 (configuration not stated),2.23,
Cc1ccc(-c2nn(-c3ccccc3)cc2CN(Cc2ccccc2)C(=O)CCC(=O)O)o1,,7.94 µM (active)
O=C(/C=C/c1ccco1)Nc1cccc(-c2nc3ccccc3[nH]2)c1,,14.1 µM (active)
O=C(Nc1ccc(Oc2ccccc2)cc1)C1CCN(S(=O)(=O)c2ccc(Cl)cc2)CC1,-7.31,
COc1ccc(NC(=O)CCC(=O)Nc2cc(OC)c(NC(=O)c3ccco3)cc2OC)c(OC)c1,1.32,
COc1ccc(NC(=O)CSc2ccc(-c3ccco3)nn2)c(OC)c1,,20 µM (active)
COc1ccc(-c2cc(C(=O)Nc3sc4c(c3C(N)=O)CCCC4)no2)cc1,-10,
O=C(/C=C/NNC(=O)c1cccc(Br)c1)c1ccccc1,0,
Cc1ccc2onc(CC(=O)N3CCN(c4ccc(Cl)cc4)CC3)c2c1,-6.48,

SMILES,"activity change, negative = inhibition [%]",Potency
O=C(Nc1ccccc1N1CCCC1)c1ccc2ccccc2c1,-3.6,
CSc1sc(C(=O)NC(=O)NCc2cccnc2)c(C)c1-c1ccon1,-0.382,
O=C(NCC(c1ccc2c(c1)OCO2)N1CCN(c2ccccc2)CC1)C(=O)Nc1ccccc1F (configuration not stated),5.99,
CCOC(=O)C(=O)C1C(=O)Nc2ccccc21 (configuration not stated),,28.2 µM (active)
CC(CN1CCOCC1)c1ccccc1 (configuration not stated),2.37,
O=C(NCc1cccs1)c1ccc(CS(=O)Cc2ccccc2Cl)o1 (configuration not stated),2.3,
COc1ccccc1N1CCN(C(CNC(=O)C(=O)NCc2ccc(C)cc2)c2cccnc2)CC1 (configuration not stated),-3.19,
CCc1ccc(NC(=O)CN2CCSc3ccc(S(=O)(=O)N4CCCC4)cc32)cc1,6.65,
O=C(Nc1nc2ccc(F)cc2s1)c1nc(SCc2ccccc2F)ncc1Cl,-1.23,
CCOc1ccc(-n2c(C)nc3c(cnn3-c3ccc(C)cc3)c2=O)cc1,1.06,
CCN(CC)S(=O)(=O)c1ccc(C(=O)N=c2sc3cccc(OC)c3n2C)cc1,8.26,
COc1ccc(CNC(=O)CSc2nc3ccccc3nc2Cc2ccccc2)cc1,8.87,
COc1ccc(-c2cc(C(=O)NCc3cc(OC)c(OC)c(OC)c3)[nH]n2)cc1,-4.85,
COc1ccc(NC(=O)Nc2cccc(-c3noc(C)n3)c2)cc1,-2.78,
CCCCN(CC)C(=O)c1ccc2c(c1)OCO2,24.1,
COCCN1C(=O)C(=O)/C(=C(/O)c2ccc(S(=O)(=O)N3CCOCC3)cc2)C1c1ccc(O)c(OC)c1 (configuration not stated),-15.2,
COc1ccc(Cl)cc1N(C)C(=O)c1cc2c(=O)oc3ccc(C)cc3c2s1,-4.63,
COc1cccc(CNC(=O)Cn2c(=O)c3cccn3c3ccc(F)cc32)c1OC,6.91,
CC1CCCN(S(=O)(=O)c2ccc(C(=O)Nc3nnc(-c4ccncc4)o3)cc2)C1 (configuration not stated),11.7,
CCC(=O)CC(c1ccc([N+](=O)[O-])cc1)c1c(O)c2ccccc2oc1=O (configuration not stated),2.09,
Cc1cccc(OCCSc2nc3ccc(NC(=O)COc4ccccc4C)cc3s2)c1,-8.79,
COC(=O)c1scc(-c2ccc(C)cc2)c1S(=O)(=O)Nc1cc(Cl)c(OC)cc1OC,2.52,
Cc1cccc2sc(N(CCCN(C)C)C(=O)CCS(=O)(=O)c3ccccc3)nc12,,10 µM (active)
COc1ccc(CNC(=O)c2cc3c(s2)-c2ccccc2OC3)cc1,0.527,
Cc1c(NC(=O)/C=C/C(=O)O)cccc1[N+](=O)[O-],,50.1 µM (active)
COc1ccc2c(Sc3ccc(C)cc3)c(C(=O)NC(C)c3ccccc3)[nH]c2c1 (configuration not stated),5.33,

SMILES,"activity change, negative = inhibition [%]",Potency
Cc1cc(-c2ccc(/C=N/n3cnnc3)o2)c([N+](=O)[O-])cc1C,,35.5 µM (active)
COc1ccc(CCN2C(=O)C(C)=C(C)C2=O)cc1OC,0.409,
CCCCOc1ccc(C(=O)N2CC(=O)Nc3ccc(Br)cc3C2c2ccc(F)cc2)cc1 (configuration not stated),3.05,
O=C(NNC(=O)c1ccc(-n2cncn2)c([N+](=O)[O-])c1)c1ccccc1,3.12,
O=C(Nc1ncc2c(n1)-c1ccccc1OC2)c1ccc(Cl)cc1,-18.3,
CCN1CC=C2C(C#N)=C(N)C(C#N)(C#N)[C@H](c3ccoc3)[C@H]2C1,0.939,
Cc1ccc(NC(=O)c2cccnc2C(=O)Nc2ccc(C)cc2)cc1,-0.158,
COc1ccc(N2CCN(S(=O)(=O)CCNC(=O)C(c3ccccc3)c3ccccc3)CC2)cc1,0.85,
Cc1cccc(NC(=O)N2CCN(C)c3ncccc32)c1C,-9.19,
O=C(CSc1nc(=O)n(Cc2cccnc2)c2c1CCC2)Nc1ccc(F)cc1F,3.22,
O=C(c1ccc(C(F)(F)F)cc1)N1CCC(c2nc(-c3ccc(S(=O)(=O)N4CCCC4)cc3)no2)CC1,-0.916,
Cc1cccnc1NC(=O)CSc1nnc(COc2ccc(C(C)C)cc2)n1C,16.3,
O=C(Nc1ccccc1)c1nnsc1S(=O)(=O)c1ccc(Cl)cc1,,0.316 µM (active)
CC(C)c1nc(CNC(=O)CC2C(=O)NCCN2Cc2ccoc2)cs1 (configuration not stated),,35.5 µM (active)
N#C/C(=C\c1cccc(F)c1)c1nc(-c2cc3c(ccc4ccccc43)oc2=O)cs1,6.2,
Cc1nn(C(C)C(=O)NCCc2ccccc2)c(=O)c2c1sc1ccccc12 (configuration not stated),-6.91,
O=C1CC(c2nnc(Cc3ccc(Cl)cc3)o2)CN1c1ccccc1 (configuration not stated),3.72,
CN=C1S/C(=C\c2c(OC)cc(OC)cc2OC)C(=O)N1C,-16.8,
Cc1nnsc1S(=O)(=O)Cc1ccccc1Cl,-2.4,
CCOc1ccc(S(=O)(=O)c2cn(Cc3ccccc3)c3ccc(OCC)cc3c2=O)cc1,2.33,
O=C(O)c1ccc(NC(=O)c2ccc(COc3ccc(Cl)cc3)o2)cc1,-20,
O=[N+]([O-])c1ccc(N/N=C2/CCCCC2c2ccccn2)c([N+](=O)[O-])c1 (configuration not stated),,8.91 µM (active)
COc1ccc(CCNC(=O)CCCn2c(=O)c3ccccc3n(Cc3ccc(F)cc3Cl)c2=O)cc1OC,1.2,
CCOc1cc(/C=C(\C#N)C(=O)Nc2ccccc2C)ccc1OCc1cc(=O)n2nc(CC)sc2n1,4.52,
Cc1cccc(CSc2nc3ccncc3n2CC(=O)N(C)C2CCCCC2)c1,-3.37,
CC[C@]1(c2ccccc2OC)C(=O)N(C(=O)OC)N1C(=O)OC,,31.6 µM (active)

SMILES,"activity change, negative = inhibition [%]",Potency
CCOC(=O)c1ccccc1NC(=O)CCc1c(C)nc2c(c1C)c(=O)n(C)c(=O)n2C,0.941,
CC(=O)Nc1ccc(S(=O)(=O)NCCc2ccccc2)cc1,5.44,
COc1cccc(S(=O)(=O)NCc2ccc(C(=O)NCc3ccccn3)cc2)c1,-21.9,
Cc1ccccc1CN1CCC(CNC(=O)c2cc3ccc4cccnc4c3[nH]2)CC1,-12.3,
COC(=O)CN(c1cccc(C(C)=O)c1)S(C)(=O)=O,,50.1 µM (active)
COc1ccc(C(=O)c2c(C)oc3cc([N+](=O)[O-])c(O)c([N+](=O)[O-])c23)cc1,-31.7,
CCOC(=O)Nc1sc(C(=O)N(C)C)c(C)c1C(=O)OCC,-17,
COc1cc(OC)c(NC(=O)N2CC3CCCN3c3ccccc32)cc1Cl (configuration not stated),-28.7,
CCCC(O)(CCC)C(=O)NN(C(=O)CCl)c1cccc(C)c1,,25.1 µM (active)
CC(NC(=O)c1cc(Sc2ccc(F)cc2F)nc2ccccc12)c1ccccc1 (configuration not stated),2.43,
CCn1c(=O)cc(SCC(=O)NCc2ccc3c(c2)OCO3)c2ccccc21,-0.229,
CCOC(=O)/C=C/C(=O)OCC(=O)NC(c1ccccc1)c1ccccc1,,15.8 µM (active)
COc1ccc2oc(=N)c(C(=O)Nc3ccc(Br)cc3)cc2c1,3.72,
COc1ccc(S(=O)(=O)NCCCCOc2ccc(Cl)cc2)cc1,-4.78,
CCOC(=O)c1cc(-c2ccccc2)n(CCC(=O)Nc2ccccc2CC)c1C,9.85,
CCOc1ccc(C(=O)N2CCN(CCc3ccccn3)CC2)cc1,-1.65,
CNC(=S)N/N=C/c1ccc(OCc2ccccc2)c(Br)c1,-6.28,
CN1CCN(S(=O)(=O)c2ccc(N3CCN(c4ccccc4O)CC3)c([N+](=O)[O-])c2)CC1,-15.4,
Cc1cc(C)nc(N(C#N)CC(=O)Nc2ccccc2)n1,11.1,
Cc1cccc(-n2c(O)c(C=NC34CN5CN(CN(C5)C3)C4)c(=O)[nH]c2=O)c1,,7.94 µM (active)
C=CCn1c(CSc2nc3ccccc3s2)nnc1SCC(=O)NCc1ccco1,,11.2 µM (active)
COC(=O)Cc1ccc(NC(=S)NCc2ccco2)cc1,-28.3,
CCOc1cccc(/C=N/N2C(=O)CSC2=S)c1O,,3.55 µM (active)
CCC(c1nnnn1C1CCCC1)N(Cc1cccs1)Cc1cc2cccc(C)c2[nH]c1=O (configuration not stated),3.03,
